CCHF vOTU inh = blocks the CCHF virus ovarian tumor domain protease; CCHFV vOTU protease, Pep-AMC fluorescence; 370,000 tested, 0.55% active; inhibition, % at 11.5 µM; in the data active = inhibition above about 30%; also: 0% = vehicle wells with enzyme and 100% = no enzyme wells
Mtb hypoxia rep = Mtb hypoxia fluorescent reporter inhibition; fluorescence inhibition, % (concentration not given with the values); 300,000 tested, 0.1% active; M. tuberculosis hypoxia-regulated fluorescent reporter, fluorescence; in the data active = fluorescence inhibition mostly above about 23%, no sharp cut-off; inactive = mostly below about 17%
SARS 3CLpro inh-1 = SARS-CoV 3CLpro protease inhibition. P0C6X7. 290,000 tested, 0.14% active. AID 1706. inhibition, % at 6 µM. recombinant SARS-CoV 3CLpro, quenched FRET peptide cleavage; in the data active = inhibition above about 12%
SSB-PriA inh = inhibitors of Klebsiella pneumoniae PriA binding to SSB C-terminal tail; AlphaScreen SSBct-PriA binding, biotinylated peptide; inhibition, % at 33 µM; 430,000 tested, 0.6% active; AID 1272365; in the data active = inhibition mostly above about 37%, no sharp cut-off; inactive = mostly below about 20%;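 also: plate controls were negative control peptide for no effect and reference peptide for full effect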
DUSP3 inh = inhibitors of human VHR1 phosphatase (DUSP3); P51452; inhibition, % at 13.3 µM; 290,000 tested, 0.52% active; recombinant VHR phosphatase, pNPP absorbance; AID 1654; in the data active = inhibition above about 50%
Target sequence (P51452 whole entry, looked up): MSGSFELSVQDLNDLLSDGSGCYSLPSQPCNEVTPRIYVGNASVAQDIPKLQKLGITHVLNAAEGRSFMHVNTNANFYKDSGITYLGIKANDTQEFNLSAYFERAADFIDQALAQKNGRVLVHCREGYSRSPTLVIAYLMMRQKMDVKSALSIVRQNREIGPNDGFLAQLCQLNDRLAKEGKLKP
SARS 3CLpro inh-2 = confirmation of SARS coronavirus 3C-like protease inhibitors | shares compounds with SARS 3CLpro inh-1 | QFRET protease activity assay, 3CLpro | inhibition, % at 6 µM | 380 tested, 36% active; in the data active = inhibition above about 13%
* = called active by the depositor. Only some compounds are listed: those with a hit (about 1.3% of all), similar ones and a draw of the others.

For CN1C(=O)c2cc(NS(=O)(=O)c3ccc(Cl)s3)ccc2Oc2ccccc21 the results were SSB-PriA inh 15.0.
For O=C(/C=C/c1ccccc1)c1ccccc1 the results were CCHF vOTU inh 11.2, SARS 3CLpro inh-1 -3.9, SSB-PriA inh -6.5 and DUSP3 inh -14.6.
`O=C(Nc1nc2c(s1)CN(Cc1ccccc1)CC2)c1sc2ccccc2c1Cl` gave SSB-PriA inh -12.0.
`O=C(/C=C/c1cccs1)Nc1scc(-c2ccccc2)c1C(=O)O` gave CCHF vOTU inh 11.6, Mtb hypoxia rep 7.3, SARS 3CLpro inh-1 23.4*, SSB-PriA inh 5.7, DUSP3 inh -17.0 and SARS 3CLpro inh-2 60.6*.
Screening CCc1cccc(CC)c1N(COC)C(=O)Cn1nnc2ccccc21 returned CCHF vOTU inh 11.0, Mtb hypoxia rep 15.2, SARS 3CLpro inh-1 12.3*, SSB-PriA inh -8.3, DUSP3 inh -10.5 and SARS 3CLpro inh-2 13.4*.
O=C(CN1C(=O)c2ccccc2C1=O)Oc1ccc(F)cc1 was read as SARS 3CLpro inh-1 12.5*, DUSP3 inh -5.7 and SARS 3CLpro inh-2 9.9.
Screening COc1ccc2cc(C3(C)NC(=O)N(CC(=O)NCc4ccco4)C3=O)ccc2c1 (stereo not given) returned CCHF vOTU inh -5.3, Mtb hypoxia rep 6.0, SARS 3CLpro inh-1 15.9*, SSB-PriA inh 2.1, DUSP3 inh 22.2 and SARS 3CLpro inh-2 12.3*.
O=[N+]([O-])/C=C/c1cn(Cc2ccccc2)c2ccccc12 was read as CCHF vOTU inh -2.1, Mtb hypoxia rep 10.8, SARS 3CLpro inh-1 12.6*, SSB-PriA inh 0.2, DUSP3 inh 13.2 and SARS 3CLpro inh-2 -1.9.
For COc1ccc(C(C(=O)NCC2CCCO2)N(C(=O)Cn2nnc3ccccc32)c2ccc(NC(C)=O)cc2)c(OC)c1 (stereo not given) the results were CCHF vOTU inh -9.2, Mtb hypoxia rep 6.3, SARS 3CLpro inh-1 17.6*, SSB-PriA inh -5.1, DUSP3 inh 24.1 and SARS 3CLpro inh-2 10.9.
For O=C1c2[nH]nc(-c3ccccc3O)c2C(c2ccccc2F)N1Cc1ccco1 (stereo not given) the results were CCHF vOTU inh 2.7, Mtb hypoxia rep 13.3, SARS 3CLpro inh-1 13.0*, SSB-PriA inh 15.6, DUSP3 inh 6.7 and SARS 3CLpro inh-2 1.9.
For O=C(NCC(=O)N1CCc2cnc(N3CCOCC3)nc2C1)c1ccccc1 the results were SSB-PriA inh -4.0.
Screening CC(C)c1ccc(S(=O)(=O)Nc2ccc(SC(F)F)cc2)cc1 returned CCHF vOTU inh 23.6, Mtb hypoxia rep 16.1, SARS 3CLpro inh-1 12.8*, SSB-PriA inh -4.3, DUSP3 inh 29.8 and SARS 3CLpro inh-2 4.9.
For CC(C)c1ccc(NC(=O)CSc2nc3ccsc3c(=O)n2Cc2ccc(C(=O)O)cc2)cc1 the results were CCHF vOTU inh 3.0, Mtb hypoxia rep -0.5, SARS 3CLpro inh-1 13.3*, SSB-PriA inh -20.4, DUSP3 inh 12.8 and SARS 3CLpro inh-2 5.2.
For O=c1c2cc(Cl)ccc2nc(-c2ccc([N+](=O)[O-])cc2)n1O the results were CCHF vOTU inh 0.8, Mtb hypoxia rep -5.0, SARS 3CLpro inh-1 3.6, SSB-PriA inh -9.6 and DUSP3 inh 18.8.
COc1cccc(C(C(=O)NCC2CCCO2)N(C(=O)Cn2nnc3ccccc32)c2ccc(NC(C)=O)cc2)c1OC (stereo not given) was read as CCHF vOTU inh 1.8, Mtb hypoxia rep 10.5, SARS 3CLpro inh-1 15.3*, SSB-PriA inh -3.8, DUSP3 inh 20.4 and SARS 3CLpro inh-2 9.1.
`COc1ccc(-c2nnc(NC(=O)Cc3ccc(C(C)C)cc3)o2)c(OC)c1` gave SSB-PriA inh -12.0.
COc1ccccc1C(=O)N1CCN(c2nccn2-c2ccc(C)cc2)CC1 was read as SSB-PriA inh 68.5.
`CC(C)c1ccc(N(C(=O)c2csnn2)C(C(=O)NC2CCCC2)c2cccnc2)cc1` (stereo not given) gave CCHF vOTU inh -13.7, Mtb hypoxia rep 3.9, SARS 3CLpro inh-1 15.4*, SSB-PriA inh -0.2, DUSP3 inh 35.0 and SARS 3CLpro inh-2 20.1*.
Screening Cc1ccc(C)c(S(=O)(=O)N2CCN(C(=O)c3ccc(N4CCCC4)c([N+](=O)[O-])c3)CC2)c1 returned CCHF vOTU inh -2.4, Mtb hypoxia rep -6.0, SARS 3CLpro inh-1 12.8*, SSB-PriA inh 35.6, DUSP3 inh -2.7 and SARS 3CLpro inh-2 4.6.
Screening O=c1cc(-c2ccccc2)nc(SCc2ccccc2)[nH]1 returned CCHF vOTU inh 2.3, SARS 3CLpro inh-1 1.8, SSB-PriA inh 5.8 and DUSP3 inh -7.3.
`Cn1nc(-c2ccc(Cl)cc2)nc2c(=O)n(C)c(=O)nc1-2` gave Mtb hypoxia rep 8.5, SARS 3CLpro inh-1 18.1*, DUSP3 inh 33.8 and SARS 3CLpro inh-2 48.3*.
Screening O=C(O)c1cccc(NC(=S)NC(=O)C(c2ccccc2)c2ccccc2)c1 returned CCHF vOTU inh 14.1, SARS 3CLpro inh-1 13.8*, SSB-PriA inh -4.7, DUSP3 inh -9.4 and SARS 3CLpro inh-2 8.4.
`Oc1ccc(CNc2ccccc2Br)c2cccnc12` gave SSB-PriA inh -1.0.
`CCCCNC(=O)C[C@H]1C[C@@]2(C(=O)OC)C(=C[C@H](C(C)(C)C)O[C@@H]2C)N(Cc2ccc(Cl)cc2Cl)C1=O` gave CCHF vOTU inh 26.2.
CCN(CC(=O)Nc1ccccc1OC)C(=O)c1ccc2[nH]c3c(c2c1)CC(C)CC3 (stereo not given) was read as CCHF vOTU inh 13.8, Mtb hypoxia rep 0.8 and SSB-PriA inh 0.1.
`Oc1ccc(C=Nc2ccc3ncccc3c2)c(O)c1` gave SARS 3CLpro inh-1 3.4 and DUSP3 inh -10.5.
Screening CCC(C(=O)Nc1ccc(S(=O)(=O)N2CCCCC2c2cccnc2)cc1)c1ccccc1 (stereo not given) returned SSB-PriA inh -4.0.
Screening CCc1ccc2ncc(C#N)c(Nc3ccc(F)c(Cl)c3)c2c1 returned SSB-PriA inh -33.0.
`O=S(=O)(c1ccc(Cl)c2ccccc12)N1CCN(c2ccc(F)cc2)CC1` gave SSB-PriA inh -9.0.
`COc1cccc(C(=O)Nc2nnc(SCC(=O)Nc3cccc(C)c3)s2)c1OC` gave SSB-PriA inh -17.0.
`O=C(Nc1ccc(Cl)cc1)Nc1ccccc1C(=O)O` gave CCHF vOTU inh -5.3, Mtb hypoxia rep 10.2, SARS 3CLpro inh-1 2.5, SSB-PriA inh -6.0 and DUSP3 inh 56.9*.
`CCn1c(SCc2nc(-c3ccc(Br)cc3)no2)nc2ccccc2c1=O` gave SSB-PriA inh 4.0.
For O=C(NCC1CCN(S(=O)(=O)c2cccnc2)CC1)c1cc(=O)c2ccccc2o1 the results were SSB-PriA inh -11.0.

Screening results: PubChem, several laboratories
